Screening data (PubChem BioAssay)
Abeta rescue = A-beta toxicity reversal in yeast; hit rate 0.063% among 410,000; AID 1347071; yeast expressing A-beta42, growth rescue, OD600, 48 h; response scale: 0% DMSO, 100% iron-clioquinol control; Potency, µM (top dose mostly 46.1 µM), hits mostly activators; further: nearly all actives have a fitted effect of over 55% in size
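Yeast growth medium received pinned compounds, then yeast cells expressing toxic A-beta were added; plates incubated at 30 C for 48 hr. Growth read as absorbance at 600 nm, normalized to DMSO and equimolar FeCl3 plus clioquinol controls.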
FUS suppressor = FUS proteinopathy suppression in yeast; Potency, µM (top dose mostly 76.6 µM), actives largely listed as activators; hit rate 0.24% among 390,000; S. cerevisiae FUS-expressing, growth rescue, OD600, 24 h; further: nearly all actives have a fitted effect of over 55% in size
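Steps: raffinose overnight preculture; dilution to OD 0.005 in 2% galactose minimal medium; compound addition (concentration series); 24hr at 30C, 99% humidity; absorbance read at 600 nm.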
Mm-Cpn inhibitor = M. maripaludis TRiC chaperonin inhibition; purified Mm-Cpn ATPase, ADP Transcreener TR-FRET; Potency, µM (top dose mostly 76.9 µM), most hits filed as inhibitors; hit rate 0.031% among 330,000; AID 504842; further: nearly all actives have a fitted effect of over 80% in size
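TR-FRET (320 nm excitation; 590 and 665 nm emission) reports ADP made from 10 uM ATP by 25 nM enzyme; compounds were preincubated 10 min, reaction run 30 min, both at 37°C.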
ClpP mod = qHTS Assay for Activators of ClpP | ATP-dependent Clp protease proteolytic subunit (Bacillus subtilis (strain 168)), P80244 | purified B. subtilis ClpP, FRET peptide cleavage, 20 min | Potency, µM (top dose mostly 57.5 µM) | hit rate 1.9% among 340,000 | AID 651965, 2013; active means well fitted falling curve with a large enough effect; inconclusive means small, poorly fitted or top-dose-only effect; inactive means no such curve, though single readings can be large or run the other way; further: the source files actives as falling curves though it sought activators and does not explain the sign; nearly all actives have a fitted effect of over 65% in size
Target sequence (P80244 whole entry, looked up): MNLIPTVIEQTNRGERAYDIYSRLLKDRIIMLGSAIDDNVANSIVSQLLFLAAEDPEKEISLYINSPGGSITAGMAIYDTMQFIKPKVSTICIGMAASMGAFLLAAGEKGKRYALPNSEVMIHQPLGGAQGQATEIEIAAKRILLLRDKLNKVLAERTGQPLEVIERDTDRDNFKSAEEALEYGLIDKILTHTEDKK
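ClpP 10 microg/mL final, pH 8 Tris/KCl buffer with BSA, glycerol, Tween-20; compound pinned in; FRET-FV substrate; RT 20 min; Ex320/Em430; ΔFRET vs ADEP 5.8 microM, DMSO, no enzyme.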
TDP-43 yeast inh = inhibitors of TDP-43 toxicity in yeast. Potency, µM (titrated, usually from 46.1 µM), usual class: activators. TDP-43 expressing yeast growth rescue, BacTiter-Glo, 24 h. hit rate 1.8% among 410,000; further: nearly all actives have a fitted effect of over 50% in size
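Yeast expressing TDP-43 (pregrown in raffinose, seeded at OD600=0.02 in galactose medium) exposed to compounds 24 hr at 30 deg C. Growth read by BacTiter-Glo luminescence; rescue of toxicity appears as increased signal.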
aSyn yeast inh = rescues yeast growth from alpha-synuclein toxicity; Yeast expressing alpha-synuclein, growth rescue, BacTiter-Glo, 24 h; Potency, µM (top dose mostly 46.1 µM), actives largely listed as activators; hit rate 0.14% among 370,000; further: nearly all actives have a fitted effect of over 65% in size
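Readout is rescue of growth in alpha-synuclein-expressing yeast, so inhibitors of toxicity appear as activators. Growth after 24 hr at 30 deg C in galactose medium is quantified by luminescence.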
A number is an active result; [ ] = remark or other dose. The list is not random: actives were taken first. Their share in the collection is about 3.6%. Unless noted, the call rests on the fitted dose curve; in most records, active means well fitted curve in the direction sought with a large enough effect; inconclusive means small, poorly fitted or top-dose-only effect, or another doubt; inactive means no such curve, though single readings can be large; an effect the other way counts as inactive or inconclusive.

What do the screens show for `Oc1ccc(C[C@H]2CNC(=S)N2CC2CCCN2C[C@H](Cc2ccc(O)cc2)N2C[C@H](Cc3ccc(O)cc3)N(CC3CCCCC3)C2=S)cc1` (stereo not given in full)?
Abeta rescue: inactive; FUS suppressor: inconclusive; ClpP mod: inactive; TDP-43 yeast inh: 11µM; aSyn yeast inh: inactive

What do the screens show for `Cc1cccc(NCc2ccc([N+](=O)[O-])s2)c1`?
Abeta rescue: inactive; FUS suppressor: inactive; Mm-Cpn inhibitor: inactive; ClpP mod: inactive; TDP-43 yeast inh: inconclusive; aSyn yeast inh: inactive

What do the screens show for `CCc1ccccc1N(C)C(=O)C1CCCN(c2ncnc3c2nc2n3CCCCC2)C1` (stereo not given)?
Abeta rescue: inactive; FUS suppressor: inactive; ClpP mod: inactive; TDP-43 yeast inh: 11.2µM

What do the screens show for `COC(=O)c1c(-c2ccc(OC)cc2)sc2ccc(N3CCOCC3)cc12`?
Abeta rescue: inactive; FUS suppressor: inactive; Mm-Cpn inhibitor: 50µM; ClpP mod: inactive; TDP-43 yeast inh: inconclusive; aSyn yeast inh: inactive

What do the screens show for `Cc1ccccc1CN1Cc2cccc3c2[C@H](C=CC3)CC1=O`?
ClpP mod: inactive

What do the screens show for `CCOc1ccc(C2C(C(=O)Nc3ccccc3)=C(C)Nc3nc(-c4ccccc4Cl)nn32)cc1OC` (stereo not given)?
Abeta rescue: inactive; FUS suppressor: 32µM; ClpP mod: inactive; TDP-43 yeast inh: inactive

How did O=S1(=O)CCO[C@H]2CCCC[C@@H]2N1Cc1cccc(F)c1 do in these assays?
ClpP mod: inactive

How did CCOC(=O)c1cnn(-c2nc(-c3cccc(F)c3)cs2)c1C(F)(F)F do in these assays?
Abeta rescue: inactive; FUS suppressor: inactive; Mm-Cpn inhibitor: inactive; ClpP mod: 28.2µM; TDP-43 yeast inh: inactive; aSyn yeast inh: inactive

Results for COC(=O)CNc1nc(C2CC2)nc2c1nnn2Cc1ccccc1Cl ?
Abeta rescue: inactive; FUS suppressor: inactive; Mm-Cpn inhibitor: inactive; ClpP mod: inactive; TDP-43 yeast inh: inactive; aSyn yeast inh: inactive

Results for Cc1c(C(=O)NCCc2ccc(Cl)cc2)sc2nc3n(c(=O)c12)CCC3 ?
Abeta rescue: inactive; FUS suppressor: inactive; Mm-Cpn inhibitor: inactive; ClpP mod: inactive; TDP-43 yeast inh: inconclusive; aSyn yeast inh: inactive

What do the screens show for `O=C(CSc1nc(=O)n2cc(Cl)ccc2n1)Nc1cccc2ccccc12`?
Abeta rescue: inactive; FUS suppressor: inactive; Mm-Cpn inhibitor: inactive; ClpP mod: inconclusive; TDP-43 yeast inh: 7.1µM; aSyn yeast inh: inactive

How did CC(C)(C)OC(=O)N1CCc2onc(-c3ccc(Br)cc3)c2C1=O do in these assays?
Abeta rescue: inactive; FUS suppressor: inactive; ClpP mod: inactive; TDP-43 yeast inh: inconclusive; aSyn yeast inh: inactive

What do the screens show for `CCCCCCCC(=O)Nc1ccc(C(=O)N/N=C/c2cccc([N+](=O)[O-])c2)cc1`?
Abeta rescue: inactive; FUS suppressor: inactive; Mm-Cpn inhibitor: inactive; ClpP mod: 28.2µM; TDP-43 yeast inh: inactive; aSyn yeast inh: inactive

What do the screens show for `Cc1ccc(C)c(Oc2nnnn2-c2ccccc2)c1`?
Abeta rescue: inactive; FUS suppressor: inactive; Mm-Cpn inhibitor: inactive; ClpP mod: inactive; TDP-43 yeast inh: 11µM; aSyn yeast inh: inactive

What do the screens show for `CCC(=O)Nc1nc(-c2ccc3c(c2)OCCO3)cs1`?
Abeta rescue: inactive; FUS suppressor: inactive; Mm-Cpn inhibitor: inactive; ClpP mod: inactive; TDP-43 yeast inh: inconclusive; aSyn yeast inh: inactive

Results for CCOc1ccccc1NC(=O)COc1coc(CN2CCc3ccccc3C2)cc1=O ?
Abeta rescue: inactive; FUS suppressor: inactive; Mm-Cpn inhibitor: inactive; ClpP mod: inconclusive; TDP-43 yeast inh: inactive; aSyn yeast inh: inactive

How did Cc1nc(N2CCOCC2)nc(N2CCCCC2C)c1[N+](=O)[O-] (stereo not given) do in these assays?
Abeta rescue: inactive; FUS suppressor: inactive; Mm-Cpn inhibitor: inactive; ClpP mod: inactive; TDP-43 yeast inh: 20µM; aSyn yeast inh: inactive

What do the screens show for `Cc1ccc(NC(=O)c2ccc(CSc3nnc(C)s3)cc2)c(C)c1`?
Abeta rescue: inactive; FUS suppressor: inactive; Mm-Cpn inhibitor: inactive; ClpP mod: inactive; TDP-43 yeast inh: inactive; aSyn yeast inh: inactive

What do the screens show for `CC(C)Cn1c(N)c(S(=O)(=O)c2cccs2)c2nc3ccccc3nc21`?
Abeta rescue: inactive; FUS suppressor: inactive; Mm-Cpn inhibitor: inactive; ClpP mod: inconclusive; TDP-43 yeast inh: inactive; aSyn yeast inh: inactive

How did O=C(COC(=O)/C=C/c1ccc(Cl)cc1)NC1CC1 do in these assays?
Abeta rescue: inactive; FUS suppressor: inactive; Mm-Cpn inhibitor: inactive; ClpP mod: inactive; TDP-43 yeast inh: 35µM; aSyn yeast inh: inactive

What do the screens show for `CC(C)c1ccc(S(=O)(=O)c2n[nH]n3c2nc(=O)c2ccccc23)cc1`?
Abeta rescue: inactive; FUS suppressor: inactive; Mm-Cpn inhibitor: inactive; ClpP mod: 25µM; TDP-43 yeast inh: inactive; aSyn yeast inh: inactive

Results for Cc1ccc(C)c(N2CCN(C(=O)Cn3cnc4onc(-c5ccc(F)cc5)c4c3=O)CC2)c1 ?
Abeta rescue: inactive; FUS suppressor: inactive; ClpP mod: inactive; TDP-43 yeast inh: inconclusive; aSyn yeast inh: inconclusive

How did CCCCCCNC(=O)O[C@H]1Cn2c(=O)n(CCCCCC)c(=O)n2[C@@H]2CN(S(=O)(=O)c3ccc(C)cc3)C[C@]12O do in these assays?
Abeta rescue: inactive; FUS suppressor: inconclusive; ClpP mod: inactive; TDP-43 yeast inh: inactive; aSyn yeast inh: inactive

How did Cn1cccc1CNC(=O)Nc1ccccc1 do in these assays?
Abeta rescue: inactive; FUS suppressor: 22µM; Mm-Cpn inhibitor: inactive; ClpP mod: inactive; TDP-43 yeast inh: inactive; aSyn yeast inh: inactive

Results for COc1ccc(OC)c(-c2noc(N3CCN(c4ccc(Cl)cc4)CC3)n2)c1 ?
Abeta rescue: inactive; FUS suppressor: inactive; ClpP mod: inactive; TDP-43 yeast inh: 11µM

How did O=C(O)c1cc2ccccc2[nH]1 do in these assays?
Abeta rescue: inactive; FUS suppressor: inactive; ClpP mod: inactive; TDP-43 yeast inh: inactive; aSyn yeast inh: inactive

What do the screens show for `COc1ccccc1NC(=O)c1sc2nc3c(cc2c1N)CN(Cc1ccccc1)CC3`?
Abeta rescue: inactive; FUS suppressor: inactive; ClpP mod: inactive; TDP-43 yeast inh: inactive

Results for CCOc1ccccc1NC(=O)CN1c2ccccc2S(=O)(=O)c2ccccc21 ?
Abeta rescue: inactive; FUS suppressor: inactive; ClpP mod: inconclusive; TDP-43 yeast inh: inactive

Results for Cc1cccc(C)c1NC(=O)CCSc1nc(-c2ccc3c(c2)OCO3)cc(C(F)(F)F)n1 ?
Abeta rescue: inactive; FUS suppressor: inactive; ClpP mod: inactive; TDP-43 yeast inh: inactive; aSyn yeast inh: inactive

What do the screens show for `CCN1C(=O)/C(=C\c2ccncc2)SC1=Nc1ccc(C)c(C)c1`?
Abeta rescue: inactive; Mm-Cpn inhibitor: inactive; ClpP mod: inactive; TDP-43 yeast inh: 14µM; aSyn yeast inh: inactive
